Screening results from PubChem.
Pf growth 48h – Primary qHTS for delayed death inhibitors of the malarial parasite plastid, 48 hour incubation; P. falciparum luciferase growth in erythrocytes, 48 h; Potency, µM (doses to about 28.7 µM), actives largely listed as inhibitors; 310,000 compounds, 5.9% hits; AID 504832, 2011
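Parasite viability was followed by luminescence of a genomically integrated firefly luciferase. Cultures held 0.1% parasitemia at 2% hematocrit (final), incubated under 5% CO2 at 37 C.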
Giardia FBPA inh – qHTS Assay for Inhibitors of Fructose-1,6-bisphosphate Aldolase from Giardia Lamblia; purified Giardia FBPA; 290,000 compounds, 0.71% hits; A8B2U2; Potency, µM (doses to about 59.6 µM), usual class: inhibitors; also: nearly all actives have a fitted effect of over 55% in size
Target sequence (A8B2U2 whole entry, looked up): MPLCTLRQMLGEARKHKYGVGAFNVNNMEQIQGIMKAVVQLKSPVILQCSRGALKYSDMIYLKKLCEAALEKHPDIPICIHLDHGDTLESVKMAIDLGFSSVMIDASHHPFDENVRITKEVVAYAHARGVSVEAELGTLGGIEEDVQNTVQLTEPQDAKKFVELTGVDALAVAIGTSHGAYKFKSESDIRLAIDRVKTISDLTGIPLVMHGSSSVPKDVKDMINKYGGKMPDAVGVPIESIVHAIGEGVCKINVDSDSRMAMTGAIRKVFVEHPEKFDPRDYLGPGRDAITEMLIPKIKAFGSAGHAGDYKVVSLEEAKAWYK
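40 nM FBPA preincubated 10 min at RT with compound (up to 57.5 uM final), then substrate plus GAPDH/TPI/NAD/arsenate coupling and diaphorase/resazurin added. Fluorescence read after 20 min at RT, 525/598 nm.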
Shiga toxin inh – A qHTS for Small Molecule Inhibitors of Shiga Toxin; Vero cells, Shiga toxin protein synthesis inhibition reporter; inhibition, % at 38.7 µM; 290,000 compounds, 9.2% hits; AID 2315, 2010; in the data active = inhibition mostly above about 28%, no sharp cut-off; inactive = mostly below about 43%
NS1 function inh – qHTS Assay for Inhibitors of Influenza NS1 Protein Function. Potency, µM (top dose mostly 46.1 µM). 270,000 compounds, 0.4% hits; calls by dose curve; also: actives are rising curves; nearly all actives have a fitted effect of over 50% in size
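Recovery from NS1-induced slow growth read by OD600 in budding yeast switched to galactose assay medium (pH 6.0, -URA) at 1:100 dilution. Compound 23 nl per well; the matching strain lacking NS1 serves as control.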
Cycloheximide cs – Cycloheximide Counterscreen for Small Molecule Inhibitors of Shiga Toxin. cell reporter, cycloheximide protein synthesis inhibition counterscreen. max response, %. 300,000 compounds, 12% hits. AID 2314, 2010; in the data active = max response mostly above about 13%, no sharp cut-off; inactive = mostly below about 14%; also: read at 38.3 µM for the half of the compounds with a filed dose
Pf growth 96h – Primary qHTS for delayed death inhibitors of the malarial parasite plastid, 96 hour incubation; AID 504834, 2011; P. falciparum luciferase reporter growth, 96 h; Potency, µM (doses to about 28.7 µM), actives largely listed as inhibitors; 320,000 compounds, 6.9% hits
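Parasite growth measured via integrated firefly luciferase reporter in P. falciparum. Infected erythrocytes at 2% hematocrit, 0.05% parasitemia final were treated 96 hours at 37 C under 5% CO2, and luminescence was read.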
Each line names hits and unclear results; the compound was inactive in the other large screens. Compounds with a hit are over-represented: about 21% of the library has one in this group of screens. Unless noted, calls follow the shape of the dose curve; as a rule, active = well fitted curve in the direction sought with a large enough effect; inconclusive = small, poorly fitted or top-dose-only effect, or another doubt; inactive = no such curve, though single readings can be large; an effect the other way counts as inactive or inconclusive.

CC1(C(=O)N2CCN(c3ccc([N+](=O)[O-])cc3)CC2)CC1(Cl)Cl (configuration not stated)	Pf growth 96h inconclusive
O=C1OCCC1Sc1nnc(-c2ccc(Br)cc2)o1 (configuration not stated)	none (no result: Pf growth 96h)
NC(=O)c1nsc(C(=O)N(c2cccc(F)c2)C(C(=O)NCC2CCCO2)c2c[nH]c3ccccc23)c1N (configuration not stated)	Pf growth 48h inconclusive
c1ccc2c(C3=NNC(=NC4CCCCC4)SC3)c[nH]c2c1	Pf growth 48h inconclusive, NS1 function inh inconclusive, Cycloheximide cs 36, Pf growth 96h 15µM
Cc1cc(=O)oc2cc(NC(=O)CC3(CC(=O)O)CCCC3)ccc12	Pf growth 96h inconclusive
CSc1ccc(CN2CCC(CO)(CCOc3ccccc3)CC2)cc1	Pf growth 48h inconclusive
CC1(C)CN=C(Nc2nc3ccccc3s2)S1	Shiga toxin inh 77.1, Cycloheximide cs 38.0
NC(=O)c1ccc(NC(=S)NCc2ccco2)cc1	Cycloheximide cs 11.1, Pf growth 96h 11.7µM (no result: NS1 function inh)
C=CCN(CC=C)C(=O)CCc1nnc(CCc2c[nH]c3ccccc23)o1	Cycloheximide cs 21
Cc1ccc2oc(C(=O)N(Cc3ccncc3)CC3CCCO3)c(C)c2c1 (configuration not stated)	Pf growth 48h inconclusive, Shiga toxin inh 54.1, Cycloheximide cs 35.5 (no result: Giardia FBPA inh)
CCOCCCNC(=O)/C(C#N)=C/c1ccc([N+](=O)[O-])o1	Giardia FBPA inh inconclusive (no result: NS1 function inh)
O=C(Nc1ccc(N2CCOCC2)c(Cl)c1)c1cccnc1	Shiga toxin inh 53, Cycloheximide cs 26
O=C(CCNS(=O)(=O)c1ccc(Br)s1)N1CCN(c2ccccc2)CC1	Pf growth 96h 12µM
CC1(c2ccc(OC(F)F)cc2)NC(=O)N(CC(=O)NCCC2=CCCCC2)C1=O (configuration not stated)	Pf growth 48h inconclusive (no result: Giardia FBPA inh, Shiga toxin inh, NS1 function inh, Cycloheximide cs)
O=C(Nc1cnc2ccccc2c1)c1cccnc1	Cycloheximide cs 22.8 (no result: Pf growth 48h)
Cc1ccc(S(=O)(=O)N2CCN(C(=O)c3sccc3-c3ccccc3)CC2)cc1	none (no result: Giardia FBPA inh)
CCOc1ccc(OCc2cccc(C(=O)O)c2)cc1	Cycloheximide cs 18 (no result: Pf growth 96h)
O=C(N/N=C/c1cn(-c2ccccc2)nc1-c1cc2ccccc2o1)c1c[nH]c2ccccc12	Pf growth 48h 3.3µM, Shiga toxin inh 133, Cycloheximide cs 45, Pf growth 96h inconclusive
Cc1cc(C)c(S(=O)(=O)Nc2nccs2)c(C)c1	none
Nc1ccc(N2CCN(c3ccc(F)cc3)CC2)cc1	Pf growth 48h inconclusive, Pf growth 96h inconclusive
Oc1ccc(N=Nc2n[nH]c(-c3ccc(Br)cc3)n2)cc1	Cycloheximide cs 20
O=C(N/N=C/c1c(Cl)cccc1Cl)c1n[nH]c2c1CCCC2	Shiga toxin inh 132, NS1 function inh inconclusive, Cycloheximide cs 94
Cc1ccc(/C=N/NC(=O)Cc2ccc(Cl)cc2)s1	Pf growth 48h inconclusive, Pf growth 96h inconclusive
O=C(Nc1ccccn1)c1cc2ccccc2cc1O	Shiga toxin inh 95.7, Cycloheximide cs 30.6
CC(C)=CCc1c(O)ccc2c1OC(c1ccc(O)c(O)c1)CC2=O (configuration not stated)	Cycloheximide cs 14.1, Pf growth 96h inconclusive
CCCCC(=O)NC(c1ccc(Cl)cc1Cl)c1ccc2cccnc2c1O (configuration not stated)	Pf growth 48h 1.9µM, Giardia FBPA inh inconclusive
CC1Cc2ccccc2N1C(=O)CSc1nc(-c2ccccc2)cs1 (configuration not stated)	Pf growth 48h inconclusive, Pf growth 96h 10µM
COc1ccccc1NC(=O)N(CCCN1CCOCC1)Cc1cc2cc3c(cc2[nH]c1=O)OCO3	Pf growth 96h 8.3µM
CN(C)c1ccc(/C=C2/C(=N\O)C3CCN2CC3)cc1	Shiga toxin inh 88.6, Cycloheximide cs 41.1
O=C(OCC(O)COC(=O)c1cccnc1)c1cccnc1	Pf growth 48h inconclusive, Pf growth 96h inconclusive
CCOC(=O)c1ccccc1NC(=O)COC(=O)c1c(CC)noc1C	Pf growth 96h inconclusive (no result: Giardia FBPA inh, Shiga toxin inh, NS1 function inh, Cycloheximide cs)
S=C1NNC2(NN1)C1CC3CC(C1)CC2C3	Shiga toxin inh 45, Cycloheximide cs 32
O=C(NCCOc1ccccc1)c1ccccc1Cl	Shiga toxin inh 55, Cycloheximide cs 43
CCCCCC(=O)Nc1cc(S(=O)(=O)N2CCOCC2)ccc1N1CCCC1	none
